# Assay outcomes deposited in PubChem BioAssay by National Center for Advancing Translational Sciences (NCATS).
# Most compounds without a hit are left out; they make up all but 1.9% or so of the library.
# CXXC DNA block – inhibitors of human MLL CXXC domain-DNA interaction; AID 2662; MLL-CXXC / FITC-HOXA9 DNA fluorescence polarization; actives 0.037% (n = 290,000); Potency, µM (highest dose often 115 µM), without a hit: at the top dose activity change, negative = inhibition, usual class: inhibitors; Q03164; active = well fitted inhibition curve with a large enough effect in the polarisation, with a control signal flat, not every such curve was filed as active; inconclusive = small, poorly fitted or top-dose-only effect, or effect the other way, or a change in a side signal; inactive = no such curve, though single readings can be large or run the other way; the % refers to the polarisation; also: potency is read from the fitted curve at half-maximal effect
#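 Purified MLL-CXXC (added from a 7 uM solution) was preincubated 5 min at ambient with pinned compounds in 50 mM Tris-HCl pH 7.5, 50 mM NaCl, 1 mM DTT, 0.05% BSA. Fluorescein-labeled HOX-A9 DNA (50 nM solution) followed, 30 min, then polarization read.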
# Menin-MLL FL inh – displaces fluorescein MLL peptide from human menin. FP activity change, % at 61.4 µM. AID 1766. 290,000 tested, under 10 active. Fluorescence polarization, fluorescein-MLL peptide displacement from menin; active = well fitted curve in the direction sought with a large enough effect in the polarisation, not every such curve was filed as active; inconclusive = small, poorly fitted or top-dose-only effect, or effect the other way, or a change in a side signal; inactive = no such curve, though single readings can be large or run the other way; the % refers to the polarisation; also: % of control where 0% means no effect
# Menin-MLL TR inh – displaces Texas Red mutant MLL peptide from human menin | Menin + Texas Red MLL mutant peptide, fluorescence polarization | Potency, µM (highest dose often 61.6 µM), for the others: top-dose FP activity change, negative = inhibition, actives largely listed as inhibitors | AID 1768 | O00255 | actives 0.23% (n = 270,000); active = well fitted inhibition curve with a large enough effect in the polarisation, with a control signal flat, not every such curve was filed as active; inconclusive = small, poorly fitted or top-dose-only effect, or effect the other way, or a change in a side signal; inactive = no such curve, though single readings can be large or run the other way; the % refers to the polarisation; also: potency is read from the fitted curve at half-maximal effect; % of control where 0% means no effect
# ClpP mod – qHTS Assay for Activators of ClpP | ATP-dependent Clp protease proteolytic subunit (Bacillus subtilis (strain 168)), P80244 | purified B. subtilis ClpP, FRET peptide cleavage, 20 min | Potency, µM (series often up to 57.5 µM), inactives show top-dose activity change, negative = active | actives 1.9% (n = 340,000) | AID 651965, 2013; active = well fitted falling curve with a large enough effect; inconclusive = small, poorly fitted or top-dose-only effect; inactive = no such curve, though single readings can be large or run the other way; also: potency is read from the fitted curve at half-maximal effect; the source files actives as falling curves though it sought activators and does not explain the sign; nearly all actives have a fitted effect of over 65% in size
# Target sequence (P80244 whole entry, looked up): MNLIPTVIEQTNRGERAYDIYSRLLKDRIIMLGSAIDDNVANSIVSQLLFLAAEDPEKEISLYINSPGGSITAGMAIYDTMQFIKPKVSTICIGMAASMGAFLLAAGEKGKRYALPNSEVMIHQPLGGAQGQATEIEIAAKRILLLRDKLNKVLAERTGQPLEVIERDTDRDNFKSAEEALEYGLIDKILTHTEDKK
#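 Purified B. subtilis ClpP, 10 microg/mL final in Tris/HCl pH8 with KCl, BSA, glycerol and Tween-20, cleaved an Abz/nitrotyrosine-quenched decapeptide. Fluorescence (ex 320, em 430) was read at 0 and 20 min at room temperature. Delta was normalized to 5.8 microM ADEP and DMSO/no-enzyme controls.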
# PINK1 expr mod – changes PINK1 expression. PINK1 immunofluorescence, high-content cytometry, 24 h. Potency, µM (doses to about 76.6 µM), without a hit: at the highest dose activation (PINK1 increase), actives largely listed as activators. actives 0.2% (n = 410,000). AID 624263; active = well fitted activation curve with a large enough effect; inconclusive = small, poorly fitted or top-dose-only effect; cell line not stated here; also: potency is read from the fitted curve at half-maximal effect; % of control where 0% means no effect; nearly all actives have a fitted effect of over 65% in size
#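 Stable cell line treated 24 h with compounds at 5 concentrations (CCCP controls), then fixed and immunostained for PINK1 plus nuclear and cell stains; PINK1 immunofluorescence quantified by laser-scanning microplate cytometry.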
# Epigenetic reg – derepresses silenced GFP reporter in murine cells; murine LDR cells, GFP reporter derepression, 30 h; Potency, µM (titrated, usually from 53.9 µM), for the others: at the top dose GFP activation, hits mostly activators; actives 0.2% (n = 280,000); AID 1865; active = well fitted activation curve with a large enough effect; inconclusive = small, poorly fitted or top-dose-only effect; also: potency is read from the fitted curve at half-maximal effect; % of control where 0% means no effect; nearly all actives have a fitted effect of over 60% in size
#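 Readout is the number of GFP-expressing murine LDR cells, counted by cytometry following washing. Cells were treated with compound for 30 h at 37 C; the stably integrated CMV-GFP locus is normally silent.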
# * = called active by the depositor; ? = inconclusive; · = no result given; [ ] = dose if it differs, or a comment.
SMILES,CXXC DNA block,Menin-MLL FL inh,Menin-MLL TR inh,ClpP mod,PINK1 expr mod,Epigenetic reg
COc1ccc(-c2cc(C(=O)Nc3ccc(Cl)cc3Cl)c3ccccc3n2)cc1OC,4%,-1,12%,20%,11%,0%
Cc1cc(=O)n2c3ccccc3n(CC(O)CN3CCC(C)CC3)c2c1C#N (configuration not stated),1%,-1,9%,35µM*,3%,4%
CC(=O)N1CCC[C@H]1C(=O)N1CCc2c(cnc(C)c2CNC(=O)/C=C/c2cccs2)C1,·,·,·,·,0%,·
O=C(NCc1ccccc1F)c1ccc(S(=O)(=O)Nc2cccc(C(F)(F)F)c2)cc1,?,6,14%,-2%,0%,-1%
Cc1nc(-c2cccc(NC(=O)Nc3ccc([N+](=O)[O-])cc3)c2)no1,·,·,·,-3%,?,1%
COC(=O)c1cc(NC(=O)CSC2=NCCS2)cc(C(=O)OC)c1,-9%,3,7%,25µM*,0%,0%
Cc1ccc(-c2nnc(/C=C/c3ccccc3)o2)cc1,-8%,-1,-9%,?,4%,0%
Cc1ccc(S(=O)(=O)N2CCN(c3nc(-c4cncn4C)nc4ccccc34)CC2)cc1,·,·,·,32µM*,0%,·
O=C(c1cccnc1)C1CCCN(Cc2ccc3c(c2)CN(C(=O)c2cccs2)CCO3)C1 (configuration not stated),·,·,·,·,0%,·
COc1ccc(-c2ccnc3nc(N4CCOCC4)nn23)cc1,-10%,-1,?,16µM*,-5%,-2%
CC(=O)c1ccc(N2CCN(C(=O)c3cc(-c4ccc5c(c4)OCO5)nc4ccccc34)CC2)cc1,14%,-2,-18%,32µM*,-3%,0%
O=C(COC(=O)c1ccccc1O)Nc1cccc(S(=O)(=O)NC2=NCCCCC2)c1,-5%,7,·,·,2%,0%
COC(=O)C(C(C)=O)C(NC(=O)OC(C)(C)C)c1ccccc1 (configuration not stated),·,-3,5%,·,·,1%
C=CCNC(=O)c1ccc([N+](=O)[O-])c(Cl)c1,-9%,-3,-2%,·,0%,1%
COCCn1c(-c2ccc(Cl)cc2)nc2c(c(=O)c3ccccc3n2C)c1=O,3%,1,-8%,·,·,-1%
COC(=O)c1nn(-c2ccc3c(c2)OCO3)cc1O,5%,0,8%,32µM*,7%[38.3 µM],-1%
Cc1ccc(NC(=O)c2ccc(NC(=O)N3CCSc4ncccc43)cc2)c(Cl)c1,·,·,·,28µM*,1%,14%
C1=C(c2ccc3c(c2)CN(Cc2cccn2-c2ncccn2)CCO3)Cc2ccccc21,·,·,·,·,0%,·
O=[N+]([O-])c1cc(C(F)(F)F)ccc1NCCc1c[nH]c2ccccc12,7%,-2,?,-2%,-2%,?
Cc1ccc(-c2cc(C(=O)N3N=C(C(F)F)CC3(O)C(F)F)c3ccccc3n2)cc1C (configuration not stated),-16%,3,-12%,25µM*,10µM*,12%
Cc1ccc(Cl)cc1NC(=O)c1ccc(NC(=O)N2CCSc3ncccc32)cc1,·,·,·,32µM*,-2%,8%
CCCSc1ncc(Cl)c(C(=O)Nc2c(C(=O)c3ccc(C)cc3)oc3ccccc23)n1,·,·,·,0%,1%,0%
CC(C)CNc1ncnc2oc(-c3ccco3)c(-c3ccco3)c12,·,·,·,4%,1%,·
c1ccc(-c2oc3ncnc(NCCN4CCOCC4)c3c2-c2ccccc2)cc1,-3%,-5,27%,16µM*,-5%[38.3 µM],1%
Oc1nc(Nc2ccc(F)cc2)sc1/C=C1\C=Nc2ccccc21,24%,25,·,·,11%,3%
SMILES,CXXC DNA block,Menin-MLL FL inh,Menin-MLL TR inh,ClpP mod,PINK1 expr mod,Epigenetic reg
CCOC(=O)c1c(NC(=O)c2ccc(C)cc2)sc2c1CC(C)(C)OC2,1%,1,-2%,25µM*,27%,-1%
CCn1nc(C)c(/C=N/NC(=O)c2ccc3c(c2)c(C)c(C)n3Cc2ccccc2)c1C,12%,0,-6%,10µM*,2%,0%
COc1cccc(CNC(=O)c2c(OC)cc(=O)n3c2CCN(C(=O)c2cc(F)cc(F)c2)CC3)c1,·,·,·,·,0%,·
COc1cnc(-c2ccccn2)nc1Sc1ccc(Cl)cc1,2%,0,5%,-1%,1%[38.3 µM],-1%
CCC(C)c1ccc(S(=O)(=O)N2CCN(C(=O)COc3ccc4c(C)cc(=O)oc4c3)CC2)cc1 (configuration not stated),-10%,0,-3%,?,-1%,7%
O=C(Cc1ccccc1Nc1c(Cl)cccc1Cl)OCO/N=[N+](\[O-])N1CCCC1,·,-1,-12%,·,·,·
CCCCCNC(=O)C(CCc1ccccc1)n1c(=O)c(-c2cc3ccccc3[nH]2)nc2ccccc21 (configuration not stated),·,·,·,33%,·,·
COc1ccc(OCc2nc3c4c(ncn3n2)-c2ccccc2CC42CCCC2)cc1,6%,9,-9%,28µM*,10%,-2%
CCOc1ccc2nc(NCCNC(=O)C3CC3)c(C)cc2c1,2%,-1,-1%,40µM*,-1%,0%
Cc1cc(C)n2nc(C(=O)NCC3Cc4cccc(-c5ccc(S(C)(=O)=O)cc5)c4O3)cc2n1 (configuration not stated),·,·,·,·,2%,·
C[C@@H](O)CCC[C@H](O)/C=C/[C@@H]1[C@@H](C/C=C\CCCC(=O)O)[C@@H](O)C[C@H]1O,·,2,9%,·,·,-1%
Cc1ccccc1C1=C/C(=C(\SS/C(C(=O)c2ccc(OCC(=O)O)c(Cl)c2Cl)=C2\C=C(c3ccccc3C)SS2)C(=O)c2ccc(OCC(=O)O)c(Cl)c2Cl)SS1,·,·,·,2%,35µM*,·
CC(C)CN1C(=O)c2ccc(NC(=O)c3ccco3)cc2C1=O,?,5,?,·,0%,-1%
CN(C)C(=O)CSc1cccc2cccnc12,-22%,0,10%,20µM*,0%,-2%
CC1(C)CC(=O)c2cc(C(=O)NCc3ccco3)c(=O)n(-c3ccccc3)c2C1,7%,0,-14%,28µM*,-1%,-2%
CCc1ccc2[nH]c(=O)c(CN(CCN(CC)CC)C(=O)Nc3ccccc3OC)cc2c1,-3%,4,-29%,-10%,-1%,-1%
CC(C)CN1C(=O)c2ccc(NC(=O)c3ccccc3F)cc2C1=O,9%,1,10%,32µM*,19%[38.3 µM],0%
COc1cccc(CN2CCC(n3cc(C(=O)N4CCCCC4)nn3)CC2)c1OC,·,·,·,·,-1%,·
Cc1ccc2[nH]c(-c3cccc(N)c3)cc2c1,3%,-5,?,16µM*,5%,0%
Cc1cccc2c(=O)[nH]c3c(-c4nc(-c5ccc(Cl)cc5)cs4)c(O)cn3c12,·,·,·,4%,7%,·
N#C/C(=C\c1c(Cl)cccc1Cl)c1nc2ccccc2[nH]1,9%,-1,58%,-14%,?,0%
Cc1cc(Br)ccc1NC(=S)Nc1cccc([N+](=O)[O-])c1,4%,7,?,0%,40µM*,-1%
O=[N+]([O-])c1ccc2c(c1)C=C/C2=C\c1ccccc1,·,·,·,0%,1%,·
